Assay [1] deals with Luciferin 4-monooxygenase (Photinus pyralis) (UniProt P08659). Briefly: qHTS assay to identify small molecule inhibitors of firefly luciferase (AID 1224835). Also: nearly all actives have a fitted effect of over 25% in size. The method, boiled down:
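Biochemical qHTS: compounds run as interplate titrations against purified firefly enzyme, with D-luciferin and ATP each at its KM concentration. Light output recorded by CCD imaging.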
(In qHTS, concentration-response curves come from the screen itself.)

Assay [2] can be described thus: qHTS assay to identify small molecule agonists of the constitutive androstane receptor (CAR) signaling pathway - cell viability counter screen (AID 1224836). Also: nearly all actives have a fitted effect of over 45% in size. Also: potency is read from the fitted curve at half-maximal effect. A digest of the protocol:
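HepG2 cells stably carrying hCAR and a CYP2B6-2.2kb reporter; 15-concentration compounds plus PK11195 (final 0.75 uM), 23 hr at 37 C/5% CO2. Viability read by CellTiter-Fluor fluorescence.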

Assay [3] can be described thus: qHTS assay to identify small molecule antagonists of the constitutive androstane receptor (CAR) signaling pathway - cell viability counter screen (AID 1224837). Also: nearly all actives have a fitted effect of over 45% in size. Also: potency is read from the fitted curve at half-maximal effect. The method, boiled down:
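HepG2 cells stably expressing hCAR and a CYP2B6-2.2kb reporter were plated and pre-incubated 4 hr at 37 C/5% CO2, then given compounds at 15 concentrations plus 50 nM CITCO (final). After 23 hr, viability was read by CellTiter-Fluor fluorescence.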

In assay [4] the target is Thyrotropin receptor (Homo sapiens) (UniProt P16473). Briefly: qHTS assay to identify small molecule agonists of the thyroid stimulating hormone receptor (TSHR) signaling pathway (AID 1224843; calls by dose curve; also: nearly all actives have a fitted effect of over 45% in size). The method, boiled down: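 Steps: seed 800 TSHR-HEK293 cells per well; add test compound and hold 30 min at ambient temperature; dispense cAMP-d2 then anti-cAMP cryptate; incubate 1 h at ambient; measure fluorescence intensity.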

Assay [5] is described as follows: qHTS assay to identify small molecule agonists of the hypoxia (HIF-1) signaling pathway - cell viability counter screen (AID 1224844; calls by dose curve; also: nearly all actives have a fitted effect of over 50% in size; also: potency is read from the fitted curve at half-maximal effect). The method, boiled down: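 HRE-bla ME-180 cells in medium with 0.5% dialyzed FBS were preincubated 5 hrs at 37C, exposed to compounds for 17 hrs, then viability was read as CellTiter-Glo luminescence after 30 min at room temperature, in the reporter wells.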

A short description of assay [6]: qHTS assay to identify small molecule agonists of H2AX (AID 1224845; active = well fitted activation curve with a large enough effect in the signal ratio in the repeat runs, not every such curve was filed as active; the % refers to the signal ratio; also: potency is read from the fitted curve at half-maximal effect). The method, boiled down:
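Wild-type CHO-K1 cells, plated overnight, exposed 3hr at 37C to 15 concentrations (0.76% DMSO final). Lysed, then HTRF anti-pH2AX (S139) cryptate and anti-H2AX-d2 antibodies, 24 hr room temperature; 665/620 nm emission read.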

Assay [7] is described as follows: qHTS assay to identify small molecule agonists of the hypoxia (HIF-1) signaling pathway (AID 1224846; active = well fitted activation curve with a large enough effect in the signal ratio in the repeat runs, not every such curve was filed as active; the % refers to the signal ratio). The method, boiled down: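 HRE-bla ME-180 cells (beta-lactamase reporter under hypoxia response element) were plated at 2,000 cells/well in medium with 0.5% dialyzed FBS, rested 5 hrs, then given compounds in DMSO for 17 hrs at 37C, 5% CO2. Reporter induction was read with CCF4-AM FRET substrate.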

The nature of assay [8]: qHTS assay to identify small molecule agonists of H2AX - cell viability counter screen (AID 1224847; calls by dose curve; also: nearly all actives have a fitted effect of over 30% in size; also: potency is read from the fitted curve at half-maximal effect). A digest of the protocol:
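CHO-K1 cells plated overnight at 37C, then exposed 3 h at 37C to compounds at 15 concentrations (0.76% DMSO final). Viability by CellTiter-Glo luminescence after 30 min at room temperature.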

A short description of assay [9]: qHTS RealTime-Glo MT Cell Viability Assay in HepG2 cells - 24 hour (AID 1224867). Also: nearly all actives have a fitted effect of over 50% in size. Also: potency is read from the fitted curve at half-maximal effect. The method, boiled down: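 HepG2 suspension premixed with RealTime-Glo reagents is plated at 600 cells per well and left 5 h at 37 C/5% CO2. Compounds in DMSO then go in, and bioluminescence reflecting viable cell number is recorded over 40 h.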
Assay [10] in a line: qHTS RealTime-Glo MT Cell Viability Assay in HEK293 cells - 32 hour (AID 1224868). Also: nearly all actives have a fitted effect of over 50% in size. Also: potency is read from the fitted curve at half-maximal effect. The method, boiled down: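 Reads taken at 0, 8, 16, 24, 32 and 40 h from the same wells. HEK293 cells (600/well) carried RealTime-Glo reagents from seeding, with compound added after a 5 h settle at 37 C.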
A short description of assay [11]: A CellTox Green Cytotoxicity Assay to monitor cytotoxicity in HEK293 cells - 0 hour (AID 1224869). Also: nearly all actives have a fitted effect of over 50% in size. Also: potency is read from the fitted curve at half-maximal effect. The method, boiled down:
(§1)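 HEK293 cells premixed with CellTox Green dye were seeded at 600 cells/well and left 5 h at 37 C/5% CO2 before pin transfer of 23 nL compound in DMSO. Fluorescence from dye bound to dead-cell DNA was read during 40 h treatment.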

A short description of assay [12]: A CellTox Green Cytotoxicity Assay to monitor cytotoxicity in HEK293 cells - 40 hour (AID 1224871). Also: nearly all actives have a fitted effect of over 45% in size. Also: potency is read from the fitted curve at half-maximal effect. The method, boiled down:
as §1

A short description of assay [13]: qHTS assay to identify small molecule antagonists of the estrogen related receptor signaling pathway with the pleiotropic PPARgamma coactivator (PGC) from Tox21 10K library - cell viability counter screen (AID 1224840; active = well fitted cell-killing curve with a large enough effect in the repeat runs, not every such curve was filed as active; also: nearly all actives have a fitted effect of over 40% in size; also: potency is read from the fitted curve at half-maximal effect). The method, boiled down:
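PGC/ERR cells were seeded at 2,000 cells/well and left 6 hours at 37 C/5% CO2 before pin-tool addition of compounds in DMSO. After 17.5 hours at 37 C, CellTiter-Fluor was added and fluorescence read 30 minutes later.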

A short description of assay [14]: qHTS assay to identify small molecule antagonists of the estrogen related receptor signaling pathway with the pleiotropic PPARgamma coactivator (PGC) from Tox21 10K library (AID 1224841; call rule not given here; also: potency is read from the fitted curve at half-maximal effect). A digest of the protocol: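 PGC/ERR reporter cells were seeded at 2,000 cells/well and held 6 hours at 37 C/5% CO2 before pin-tool addition of compounds in DMSO. After 18 hours at 37 C, One-Glo was added and luminescence read after 30 minutes at room temperature.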

Assay [15] in a line: qHTS assay to identify small molecule agonists of the estrogen related receptor signaling pathway with the pleiotropic PPARgamma coactivator (PGC) from Tox21 10K library (AID 1224842). Also: nearly all actives have a fitted effect of over 15% in size. A digest of the protocol: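 PGC/ERR reporter cell line, 2,000 cells per well, incubated 6 h at 37 C before 23 nL compound in DMSO was added. After 18 h at 37 C, One-Glo luminescence read following 30 min at room temperature.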

Assay [16] in a line: qHTS assay to identify small molecule antagonists of the estrogen related receptor (ERR) signaling pathway from Tox21 library (AID 1224848). Also: nearly all actives have a fitted effect of over 50% in size. Also: potency is read from the fitted curve at half-maximal effect. The method, boiled down: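 Luminescent reporter read-out (ONE-Glo) from NTP's ERR cell line after 18 h treatment at 37 C with DMSO-dissolved Tox21 compounds; cells pre-plated 6 h beforehand at 2,000 per well.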
A short description of assay [17]: qHTS assay to identify small molecule agonists of the estrogen related receptor (ERR) signaling pathway from Tox21 library (AID 1224849; calls by dose curve; also: nearly all actives have a fitted effect of over 15% in size). The following applies: ERR reporter cell line, ONE-Glo luciferase, 18 h. A digest of the protocol:
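ERR reporter cell line (NTP) seeded, rested 6 h at 37 C/5% CO2, then pinned with Tox21 compounds in DMSO. After 18 h at 37 C, ONE-Glo luciferase luminescence was read following 30 min at room temperature.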

Assay [18] is described as follows: qHTS RealTime-Glo MT Cell Viability Assay in HepG2 cells - 40 hour (AID 1224870). Also: nearly all actives have a fitted effect of over 50% in size. Also: potency is read from the fitted curve at half-maximal effect. The method, boiled down:
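HepG2 cells (600/well) mixed with RealTime-Glo MT reagent, settled 5 h at 37 C/5% CO2 before compound addition. Nonlytic NanoLuc luminescence from viable-cell prosubstrate reduction read repeatedly during 40 h treatment at 37 C.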

In assay [19] the target is Nuclear receptor subfamily 1 group I member 3 (Homo sapiens) (UniProt Q14994). Briefly: qHTS assay to identify small molecule antagonists of the constitutive androstane receptor (CAR) signaling pathway (AID 1224838). Also: nearly all actives have a fitted effect of over 40% in size. Also: potency is read from the fitted curve at half-maximal effect. The method, boiled down: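 HepG2 cells stably co-transfected with hCAR and a CYP2B6-2.2kb luciferase reporter were seeded 4 h before compound addition at 15 concentrations. Cells were stimulated with 50 nM CITCO (final) for 24 h at 37 C; luciferase luminescence was then read.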

Assay [20] has the same target. Briefly: qHTS assay to identify small molecule agonists of the constitutive androstane receptor (CAR) signaling pathway (AID 1224839). Also: nearly all actives have a fitted effect of over 15% in size. A digest of the protocol: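 HepG2 cells stably co-transfected with hCAR and a CYP2B6-2.2kb luciferase reporter; compounds at 15 concentrations with 0.75 uM PK11195 present. After 24 hr at 37 C, luciferase read by ONE-Glo luminescence.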

Values joined by “and” are separate entries in the source; they are usually repeats but may differ in a detail not shown here. Equal values may be shown once. Results filed as inconclusive are left out. More than one record can exist for a structure, and the calls need not agree. Active and inactive are the calls of the source. Unless noted, calls follow the shape of the dose curve; as a rule, active = well fitted curve in the direction sought with a large enough effect in the repeat runs; inconclusive = weak or mixed curves; inactive = no such curve, though single readings can be large; an effect the other way counts as inactive or inconclusive.
% is scaled to controls: 0 for no effect and ±100 for the full control effect.

Nuclear receptor subfamily 1 group I member 3 (Homo sapiens), sequence (Q14994 whole entry, looked up): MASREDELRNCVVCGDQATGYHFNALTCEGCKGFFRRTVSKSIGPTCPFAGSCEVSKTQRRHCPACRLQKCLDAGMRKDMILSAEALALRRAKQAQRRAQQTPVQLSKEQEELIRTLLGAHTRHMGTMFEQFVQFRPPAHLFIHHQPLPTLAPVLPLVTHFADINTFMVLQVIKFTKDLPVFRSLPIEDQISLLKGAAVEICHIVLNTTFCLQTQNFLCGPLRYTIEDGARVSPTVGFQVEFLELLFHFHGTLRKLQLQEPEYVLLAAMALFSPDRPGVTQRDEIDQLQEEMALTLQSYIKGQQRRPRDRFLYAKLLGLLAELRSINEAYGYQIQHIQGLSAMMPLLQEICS
Thyrotropin receptor (Homo sapiens), sequence (P16473 whole entry, looked up): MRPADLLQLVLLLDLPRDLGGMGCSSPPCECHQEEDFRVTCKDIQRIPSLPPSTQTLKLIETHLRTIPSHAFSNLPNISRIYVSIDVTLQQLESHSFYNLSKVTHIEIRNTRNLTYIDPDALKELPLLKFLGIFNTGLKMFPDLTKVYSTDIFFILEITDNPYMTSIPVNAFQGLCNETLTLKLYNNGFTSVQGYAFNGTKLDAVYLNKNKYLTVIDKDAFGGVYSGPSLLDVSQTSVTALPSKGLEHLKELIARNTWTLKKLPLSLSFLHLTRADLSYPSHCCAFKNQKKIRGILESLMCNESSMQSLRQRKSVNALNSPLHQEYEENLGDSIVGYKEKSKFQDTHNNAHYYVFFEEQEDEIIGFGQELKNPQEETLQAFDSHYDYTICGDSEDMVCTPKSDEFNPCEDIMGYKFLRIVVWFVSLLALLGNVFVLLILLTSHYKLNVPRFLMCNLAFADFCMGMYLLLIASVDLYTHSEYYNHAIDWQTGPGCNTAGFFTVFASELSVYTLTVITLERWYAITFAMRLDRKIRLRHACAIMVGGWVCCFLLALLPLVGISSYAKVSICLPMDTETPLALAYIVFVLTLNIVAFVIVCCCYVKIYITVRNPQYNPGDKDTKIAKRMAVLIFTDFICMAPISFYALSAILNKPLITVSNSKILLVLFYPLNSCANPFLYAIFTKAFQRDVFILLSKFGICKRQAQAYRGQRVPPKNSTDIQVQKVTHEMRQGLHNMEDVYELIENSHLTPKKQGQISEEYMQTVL
Luciferin 4-monooxygenase (Photinus pyralis), sequence (P08659 whole entry, looked up): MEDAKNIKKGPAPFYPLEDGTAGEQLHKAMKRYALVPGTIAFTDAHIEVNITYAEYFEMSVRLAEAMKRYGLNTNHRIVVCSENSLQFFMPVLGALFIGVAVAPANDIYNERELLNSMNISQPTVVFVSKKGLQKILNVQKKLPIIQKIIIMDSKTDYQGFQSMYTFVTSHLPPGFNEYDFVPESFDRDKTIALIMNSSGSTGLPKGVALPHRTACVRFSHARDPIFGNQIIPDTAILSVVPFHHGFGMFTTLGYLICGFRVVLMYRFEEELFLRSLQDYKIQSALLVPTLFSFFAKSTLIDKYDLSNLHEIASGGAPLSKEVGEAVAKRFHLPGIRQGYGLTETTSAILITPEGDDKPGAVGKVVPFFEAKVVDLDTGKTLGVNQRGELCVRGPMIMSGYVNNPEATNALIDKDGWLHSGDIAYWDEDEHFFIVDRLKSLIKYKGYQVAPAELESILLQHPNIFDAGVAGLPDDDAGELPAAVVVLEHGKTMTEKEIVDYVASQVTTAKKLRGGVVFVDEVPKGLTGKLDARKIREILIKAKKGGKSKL

On to `NCCN`, for which the Potency result in [1], in assay [2], in assay [3], in assay [4], in assay [5] and in [6] was “inactive” each time. Moreover, the Potency result in [8], in [10], in [11] and in [12] was “inactive” in each case. For the same molecule, in [7], the call was inactive. For the same molecule, the Potency entry in assay [9] was “inactive and 38.9 µM (active)”.

As to `OCCNCCO`, the Potency result in assay [1], in assay [2], in assay [3], in [13], in [14] and in assay [15] was “inactive” throughout. In addition, the Potency result in [4], in assay [5], in [6], in assay [16], in assay [9] and in assay [10] was “inactive” in each case. Also, the Potency result in assay [11] and in assay [12] was “inactive” in each case. The call in assay [7] was inactive. In assay [17] (at 92.4 µM (top of the series)), the activity change, positive = activation was -2.22% (inactive) and 4.53% (inactive).

Turning to `C1CN(SSN2CCOCC2)CCO1`, the Potency result in assay [1], in [2], in assay [15], in assay [4], in assay [9] and in [10] was “inactive” in each case. Moreover, the Potency result in assay [11] and in [18] was “inactive” throughout. Further, the Potency in [14] was 53.9 µM (active); in assay [5], 54.4 µM (active); in [16] it was 60.5 µM (active) and 61.1 µM (active); in assay [12], 54.4 µM (active) and inactive. Further, in assay [7], the molecule was called inactive. For the same molecule, the activity change, positive = activation in assay [17] (at 92.4 µM (top of the series)) is -55.6% (inactive) and -54.1% (inactive).

Regarding `O=C1OC2(c3ccccc31)c1cc(I)c(O)c(I)c1Oc1c2cc(I)c(O)c1I`, the Potency in assay [2] was 15.5 µM (active) [middle of 4 runs]; in assay [3], 15.4 µM (active) [middle of 4 runs]; in [19] it was 6.13 µM (active) and inactive and 14.8 µM (active); in assay [13] it was 13.7 µM (active) and 19.6 µM (active) and 16.6 µM (active); in assay [14], 15.4 µM (active) and 15.5 µM (active); in [6] it was 51.1 µM (active). The Potency in [8] was 11.3 µM (active) and 28.7 µM (active) and 8.65 µM (active); in [9] it was 39 µM (active) and 27.9 µM (active); in [10], 49.1 µM (active) and inactive; in assay [11], 15.5 µM (active) [middle of 4 runs]; in [12], 11.8 µM (active) [middle of 4 runs]. The Potency entry in assay [20], in assay [15], in assay [5] and in assay [16] was “inactive” throughout. Also, the molecule was classed as inactive in assay [7]. Also, the activity change, positive = activation in assay [17] (at 42.5 µM (top of the series)) is -27.3% (inactive) and -18.3% (inactive) and -7.34% (inactive); in assay [17] (at 92.4 µM (top of the series)) it was -20.6% (inactive).

In the case of `C[C@]12C=CC(=O)C=C1CC[C@H]1[C@@H]3C[C@@H](O)[C@](O)(C(=O)CO)[C@@]3(C)C[C@H](O)[C@@]12F`, the Potency result in [1], in assay [2], in [3], in assay [13], in [14] and in assay [15] was “inactive” throughout. The Potency result in assay [4], in assay [5], in [6], in assay [16], in [9] and in assay [10] was “inactive” throughout. Moreover, the Potency entry in assay [11], in assay [18] and in assay [12] was “inactive” throughout. For the same molecule, the outcome in assay [7] was inactive. Also, the results for the activity change, positive = activation in [17] (at 42.5 µM (top of the series)) and in assay [17] (at 92.4 µM (top of the series)) were 2.12% (inactive) and -0.443% (inactive), respectively.

Turning to `Cc1ccc(N)c([N+](=O)[O-])c1`, the Potency entry in assay [2], in assay [3], in [19], in assay [20], in assay [4] and in assay [5] was “inactive” in each case. The Potency entry in assay [6], in assay [9], in [10], in assay [11] and in assay [12] was “inactive” each time. Also, the outcome in assay [7] was inactive.

On to `O=C(CCCN1CCC(O)(c2ccc(Cl)cc2)CC1)c1ccc(F)cc1`, for which the Potency in [2] is 61.1 µM (active); in assay [3] it was 54.5 µM (active); in assay [13] it was 54.5 µM (active) and inactive; in [9], 49 µM (active) and inactive; in assay [10], 17.4 µM (active) and 8.49 µM (active); in assay [18], 54.9 µM (active) and inactive. Moreover, the Potency in assay [12] was 49 µM (active) and inactive. Also, the Potency result in [4], in assay [5], in [6], in assay [8] and in [11] was “inactive” throughout.
